# KCNQ2 block: blocks the rat KCNQ2 potassium channel; O88943; CHO-K1 KCNQ2, FluxOR thallium flux, 20 min; hits give low values; B-score at 10 µM; 310,000 compounds, 1.1% hits; AID 2156;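 active means fluorescence ratio B-score at most minus 3 library SDs, with starting brightness B-score within 2 library SDs, cut at about -5.5 in these data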
# KCNQ2 pot: KCNQ2 (rat) channel potentiation | CHO-K1 KCNQ2, FluxOR thallium flux fluorescence; hits give high values | B-score at 10 µM | 310,000 compounds, 0.54% hits | AID 2239;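 active means fluorescence ratio B-score at least 3 SD of library B-scores, with initial fluorescence B-score within 3 of them, cut at about 5.3 in these data; same plate scores as AID 2156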;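 further: B-score of peak minus minimum over baseline fluorescence ratio after K+ and Tl+ stimulus; positive B-score means potentiation of KCNQ2 with more thallium influx and brighter signal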
# Numbers without * were called inactive; i = inactive; nt = no result shown. Most compounds without a hit are left out; they make up all but 1.6% or so of the library.
SMILES,KCNQ2 block,KCNQ2 pot
CCOC(=O)c1ccccc1NC(=O)N1CCn2c(C)ccc2C1CC (stereo not given),-6.2*,-6.2
Cc1cccc(-c2noc(CN(C(=O)/C=C/c3ccccc3Cl)C(C)C)n2)c1,i,nt
O=C(Nc1cccc2cccnc12)c1ccccc1Br,i,nt
O=C(Nc1sc2c(c1C(=O)O)CCC2)c1ccccc1,i,1.41
CCOC(=O)CN(C)C(=O)C1CCCN1C(=O)OC(C)(C)C (stereo not given),i,nt
Cc1cc(C)c2c(=O)[nH]c(SCc3ccc([N+](=O)[O-])cc3)nc2n1,i,0.02
CCOC(=O)C1(CCc2ccccc2)CCN(C(=O)CCn2cncn2)CC1,i,0.15
COc1ccc(CC(=O)Nn2c(-c3ccccc3)nc3ccccc3c2=O)cc1,i,9.92*
O=C(CN(C(=O)c1cc2c(s1)CCC2)C1CCCC1)NCc1cccs1,-7.14*,-7.14
CCOC(=O)c1c(N)sc(C(N)=O)c1C,i,nt
O=C(Nc1ccccc1N1CCCC1)c1ccccc1Cl,-6.08*,-6.08
COc1cc2cc(C(c3nnnn3C3CCCC3)N3CCCCCC3)c(=O)[nH]c2cc1OC (stereo not given),-10.8*,-10.8
CCc1cccc(NC(=O)CCS(=O)(=O)c2ccc(Br)cc2)c1,i,nt
COc1cc(CC(=O)Nc2ccc3c(c2)CCC3)cc(OC)c1OC,i,0.88
COc1cc(C(=O)OCC(=O)N2CCOCC2)c([N+](=O)[O-])cc1OC,i,0.69
COc1ccccc1NC(=O)Cc1csc(NC(=O)c2ccccc2)n1,i,0.37
Cc1cccc(-c2cc(C(=O)NCc3ccccn3)c3ccccc3n2)c1,i,nt
Clc1ccccc1CSc1snnc1-c1ccccc1,-5.55*,-5.55
COc1ccc(CNC(=O)CN2C(=O)C(c3ccccc3)Oc3cccnc32)cc1 (stereo not given),i,1.94
CCOC(=O)N(NC(=O)C(O)(c1ccccc1)c1ccccc1)c1ccccc1,-6.09*,-6.09
CCOC(=O)C(=O)N(Nc1ccc(C)cc1)c1ccc(C)cc1,i,nt
COc1ccc(NC(=O)c2cccc(N3C(=O)NC4CC3(C)Oc3ccccc34)c2)cc1 (stereo not given),i,nt
COC(=O)CCCCCc1ccc(C(C)=O)s1,i,nt
CCOC(=O)c1c(CN(C)C)n(-c2ccccc2)c2cc(Br)c(OC)cc12,-6.24*,-6.24
CN(C)CC(=O)Nc1cc(C(F)(F)F)ccc1Cl,i,0.07
SMILES,KCNQ2 block,KCNQ2 pot
CCN1/C(=C\c2ccc3cc(C)ccc3[n+]2CC)Sc2cc(C)c(C)cc21,i,nt
Cc1cc(Cc2ccc([N+](=O)[O-])cc2)c(C)cn1,i,nt
O=c1c(Cc2c(F)cccc2Cl)c(O)ccn1CCc1c[nH]c2ccccc12,i,nt
CCc1nc(N2CCN(CC(=O)NCC3CCCO3)CC2)c(C#N)c2c1COC(C)(C)C2 (stereo not given),i,nt
O=C(O)c1ccc(NC(=S)N2CCCCC2)cc1,i,0.58
COc1ccccc1N1CCN(/N=C/c2cc(OC)c(OC)c(OC)c2)CC1,i,nt
CCOc1ccc(OCCOCCN2CCc3ccccc3C2)cc1,i,1.21
O=C(O)c1cc(-c2cccs2)nn1-c1ccccc1,i,nt
CCCCN=CC1=C(O)CC(c2ccccc2)CC1=O (stereo not given),i,nt
CC(C)COc1ccc(C(=O)Nc2scc(-c3ccc(Cl)cc3Cl)c2C(N)=O)cc1,-7.07*,-7.07
O=C(NCc1ccccn1)c1ccccc1OCc1ccc(F)cc1,-6.38*,-6.38
CCC(C)NC(=O)C1CCN(S(=O)(=O)c2ccc(Br)s2)CC1 (stereo not given),i,0.77
O=c1oc2cc(OCc3ccc(F)cc3F)ccc2cc1-c1ccc2ccccc2n1,i,0.04
Oc1ccccc1-c1nc(NCCN2CCOCC2)c2ccccc2n1,-8.25*,-8.25
Cc1nnc(SCC(=O)Nc2cc(S(C)(=O)=O)ccc2Cl)n1Cc1ccccc1,i,nt
Cc1cccc(Cc2cnc(N3C(=N)SC(C)C3=O)s2)c1 (stereo not given),i,6*
Oc1c(Br)cc(Br)cc1C=NCc1ccc(F)cc1,i,11.3*
CCOc1ccc2nc(N3C(=O)/C(=C/c4ccccc4)NC3=S)sc2c1,i,20.5*
Cc1cc(C(=O)Nc2cccc(C)c2C)c2ccccc2n1,-5.83*,-5.83
Cc1cccnc1NC(=O)CSc1ncnc2sc(C)c(C)c12,i,nt
N=c1c(C(=O)NC2CCCCC2)cc2c(=O)n3ccccc3nc2n1CCc1ccccc1,i,1.2
CC(=O)N1CCN(C2=Nc3cccc4cccc2c34)CC1,i,nt
CC(CCc1ccccc1)NC(=O)C(Cc1ccccc1)NS(=O)(=O)c1cccs1 (stereo not given),-5.74*,-5.74
COc1ccccc1C(=O)NC(=S)Nc1cccc2cc(O)ccc12,-7.93*,-7.93
O=c1[nH]c2ccccc2c(O)c1-c1cc2ccccc2oc1=O,i,nt
SMILES,KCNQ2 block,KCNQ2 pot
COc1ccccc1CNC(=O)CN(Cc1ccc(Cl)cc1)S(C)(=O)=O,-5.88*,-5.88
COCCC(=O)N1CCCC(C(=O)c2ccc(C(F)(F)F)cc2)C1 (stereo not given),i,6.77*
O=C(CN1CCN(Cc2ccccc2)CC1)N/N=C/c1cccnc1,i,0.58
CC(=O)c1nnn(-c2nc(N)nc(N(c3ccccc3)c3ccccc3)n2)c1C,i,0.29
NC(=O)C1(N2CCCCC2)CCN(CC(=O)Nc2ccc(Oc3ccccc3)cc2)CC1,i,0.6
CC(=O)C1=C(C)NC(SCC(N)=O)=C(C#N)C1CC(C)C (stereo not given),i,nt
COc1cc(Br)c(CC(=O)NC2CC2)cc1OC,i,1.53
CCCCC(=Nc1ccccc1OC)C1=C(O)CC(c2ccccc2)CC1=O (stereo not given),-6.48*,-6.48
Cc1cc(F)ccc1NC(=O)CCCN(C)S(=O)(=O)c1ccc(F)cc1,i,1.58
Cn1c(COc2ccccc2O)[n+](C)c2ccccc21,i,nt
CCOCCCn1c(=S)[nH]c2cc(C(=O)NCCc3ccccc3)ccc2c1=O,i,nt
CN1CCN(C2Cc3ccc(F)cc3Sc3cc(F)c(Cl)cc32)CC1 (stereo not given),i,nt
Nc1nc(Sc2c([N+](=O)[O-])cc(C(F)(F)F)cc2[N+](=O)[O-])n[nH]1,i,nt
CCC1CCCCN1C(=O)C1CC(c2cc(Cl)c(OC)cc2OC)=NO1 (stereo not given),-6.23*,-6.23
OC1c2cc(Br)ccc2N=C2CCCN21 (stereo not given),-7.7*,-7.7
O=C(NCC(c1ccco1)N1CCc2ccccc2C1)c1cccc(F)c1 (stereo not given),-5.85*,-5.85
CC(C)(C)NC(=O)NC(=O)COC(=O)c1cccc(S(=O)(=O)N2CCCCC2)c1,i,nt
CCC1(CC)Cc2ccccc2-c2nc(-c3ccccc3)oc(=O)c21,i,nt
Cc1ccc(C)c(N2CCN(c3ncccc3[N+](=O)[O-])CC2)c1,-6.57*,-6.57
CCN(Cc1ccncc1)C(=O)c1ccc2c(c1)S(=O)(=O)c1ccccc1C2=O,i,1.63
CCN(CC)S(=O)(=O)c1ccc(N2CCOCC2)c(NC(=O)CCOc2ccccc2)c1,i,nt
COc1ccc(-c2c(C(F)(F)F)nn(C)c2NC(=O)CSCC(=O)O)cc1,i,2.15
O=C(NC(=S)Nc1nc2c(s1)CCCC2)c1ccccc1,i,3.86
COc1ccccc1-c1cnn2c(NCCc3ccccc3)cc(C)nc12,-7.13*,-7.13
